Entries with a potency or affinity are not part of this list. Activity calls are given as the source filed them. No rule for the calls is given here.
Conditions: HEK293 cytotoxicity, plate reader; series mostly up to 26 µM; activity change, negative = cytotoxicity: at the top concentration
With Cc1cccc(OCCn2c(=S)[nH]c3ccccc32)c1 the “activity change, negative = cytotoxicity” value was -9.77% (inactive). In the case of CC(C)Oc1ccc(OCCn2c(=S)[nH]c3ccccc32)cc1, the “activity change, negative = cytotoxicity” value was -4.94% (inactive). For COc1ccc(OCCn2cnc3ccccc32)cc1, the “activity change, negative = cytotoxicity” value was 1.18% (inactive). With CCc1nc2ccccc2n1CCOc1ccccc1 the “activity change, negative = cytotoxicity” value was 0.75% (inactive). In the case of Clc1ccccc1OCCn1cnc2ccccc21, the “activity change, negative = cytotoxicity” value was 1.94% (inactive). In the case of CSc1nc2ccccc2n1CCOc1cc(C)ccc1C(C)C, the “activity change, negative = cytotoxicity” value was -2.02% (inactive). With Cc1ccc(OCCn2cnc3cc(C)c(C)cc32)cc1 the “activity change, negative = cytotoxicity” value was 4.94% (inactive). For OCc1nc2ccccc2n1CCOc1ccccc1, the “activity change, negative = cytotoxicity” value was 4.92% (inactive). For Cc1ccc(OCCn2cnc3ccccc32)c(C)c1, the “activity change, negative = cytotoxicity” value was -3.05% (inactive). In the case of CC(C)Oc1ccc(OCCn2cnc3ccccc32)cc1, the “activity change, negative = cytotoxicity” value was -11.5% (inactive). With Clc1ccc(OCCn2cnc3ccccc32)c(Cl)c1 the “activity change, negative = cytotoxicity” value was -8.49% (inactive). In the case of COc1cccc(OCCn2cnc3ccccc32)c1, the “activity change, negative = cytotoxicity” value was -6.92% (inactive). With FC(F)(F)c1cccc(OCCn2cnc3ccccc32)c1 the “activity change, negative = cytotoxicity” value was -20.5% (inactive). In the case of Fc1cccc2c1[nH]c(=S)n2CCOc1ccccc1, the “activity change, negative = cytotoxicity” value was -1.06% (inactive). For Fc1ccc2c(c1)[nH]c(=S)n2CCOc1ccccc1, the “activity change, negative = cytotoxicity” value was -9.9% (inactive). With CSc1nc2ccccc2n1CCOc1ccc(C)cc1 the “activity change, negative = cytotoxicity” value was 3.08% (inactive). With CCCCc1nc2ccccc2n1CCOc1ccccc1 the “activity change, negative = cytotoxicity” value was 2.48% (inactive). In the case of S=c1[nH]c2cccc(Cl)c2n1CCOc1ccccc1, the “activity change, negative = cytotoxicity” value was -3.5% (inactive). For CCSc1nc2ccccc2n1CCOc1ccccc1, the “activity change, negative = cytotoxicity” value was -3.94% (inactive). With Fc1ccc(OCCn2c(=S)[nH]c3ccccc32)cc1 the “activity change, negative = cytotoxicity” value was 3.96% (inactive). In the case of Clc1ccc(OCCn2cnc3ccccc32)cc1, the “activity change, negative = cytotoxicity” value was -3.98% (inactive). For Cc1ccc(C(C)C)c(OCCn2c(=S)[nH]c3ccccc32)c1, the “activity change, negative = cytotoxicity” value was -6.34% (inactive). In the case of Cc1cccc(OCCn2cnc3ccccc32)c1, the “activity change, negative = cytotoxicity” value was 0.448% (inactive). With O=S(=O)(c1ccc(OCCn2cnc3ccccc32)cc1)N1CCOCC1 the “activity change, negative = cytotoxicity” value was -5.74% (inactive). In the case of Cc1ccc2c(c1)[nH]c(=S)n2CCOc1ccccc1, the “activity change, negative = cytotoxicity” value was -7.88% (inactive). With CS(=O)(=O)c1ccc(OCCn2cnc3ccccc32)cc1 the “activity change, negative = cytotoxicity” value was -4.02% (inactive). With Cc1cc2ncn(CCOc3ccccc3)c2cc1C the “activity change, negative = cytotoxicity” value was -13.7% (inactive). For Cc1cccc(OCCn2c(=S)[nH]c3c(F)cccc32)c1, the outcome was “inactive”. For Cc1ccccc1OCCn1cnc2ccccc21, the “activity change, negative = cytotoxicity” value was 0.81% (inactive). In the case of CCCc1nc2ccccc2n1CCOc1ccccc1, the “activity change, negative = cytotoxicity” value was -1.9% (inactive). In the case of COc1ccccc1OCCn1c(=S)[nH]c2ccccc21, the “activity change, negative = cytotoxicity” value was 6.22% (inactive).
